Test results: PubChem BioAssay AID1159580 (chemical genetic matrix, 2015)
“And” between values parts separate entries of the source, which are not always exact repeats. Identical values can stand only once. The whole screen tested about 5,500 compounds, of which about 2,000 (36%) were called active. Roughly 18% stayed inconclusive and do not appear here. Rule as the data show it: active = normalized growth mostly below about 0.91 (no sharp cut-off); inconclusive = no clear call, values can overlap the other calls; inactive = mostly above about 0.92. The list shows a part of the results.

Assay: chemical genetic growth profiling, strain panel (AID 1159580);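 also: tested at 20 µM; growth read once vehicle control cultures reached saturation at 30 °C; 1 = growth at the plate median or of vehicle wells; lower values mean less growth of the strain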
Details: S. cerevisiae deletion strains, growth OD

Measured: normalized growth

CC1CCCC(C)N1NC(=O)c1ccc(Cl)c(S(N)(=O)=O)c1 (stereo unspecified)
inactive: locus YAL013W, strain DEP1, hits give low values 1 | locus YAL021C, strain ccr4, hits give low values 1 | locus YAL026C, strain drs2, hits give low values 1.03 | locus YAL030W, strain snc1, hits give low values 0.989 | locus YBL061C, strain skt5, hits give low values 1.02 | locus YBR009C, strain hhf1, hits give low values 1.02 | locus YBR021W, strain FUR4, hits give low values 1.09 | locus YBR023C, strain chs3, hits give low values 1.01 | locus YBR171W, strain sec66, hits give low values 1.03 | locus YBR229C, strain ROT2, hits give low values 0.996 | locus YBR231C, strain swc5, hits give low values 1.05 | locus YBR279W, strain paf1, hits give low values 1 | locus YCL011C, strain gbp2, hits give low values 0.932 | locus YCL016C, strain dcc1, hits give low values 1.02 | locus YCL029C, strain bik1, hits give low values 0.974 | locus YCL069W, strain vba3, hits give low values 1 | locus YCR088W, strain abp1, hits give low values 1.01 | locus YDL005C, strain med2, hits give low values 1.01 | locus YDL035C, strain GPR1, hits give low values 1.01 | locus YDL040C, strain nat1, hits give low values 1.01 | locus YDL074C, strain BRE1, hits give low values 0.991 | locus YDL101C, strain DUN1, hits give low values 0.983 | locus YDL134C, strain PPH21, hits give low values 1 | locus YDL185W, strain tfp1, hits give low values 0.964 | locus YDL192W, strain arf1, hits give low values 0.988 | locus YDR001C, strain nth1, hits give low values 1.01 | locus YDR069C, strain doa4, hits give low values 1.01 | locus YDR101C, strain arx1, hits give low values 0.99 | locus YDR137W, strain rgp1, hits give low values 1.01 | locus YDR150W, strain NUM1, hits give low values 0.992 | locus YDR159W, strain sac3, hits give low values 1.02 | locus YDR162C, strain NBP2, hits give low values 0.997 | locus YDR195W, strain ref2 1 | locus YDR297W, strain sur2, hits give low values 1.01 | locus YDR318W, strain mcm21, hits give low values 1 | locus YDR334W, strain swr1, hits give low values 1.02 | locus YDR335W, strain msn5, hits give low values 1.02 | locus YDR388W, hits give low values 0.998 | locus YDR392W, strain spt3, hits give low values 1.03 | locus YDR502C, strain sam2, hits give low values 0.993 | locus YEL003W, strain gim4, hits give low values 1.02 | locus YEL037C, strain rad23, hits give low values 1.02 | locus YEL061C, strain CIN8 (second series), hits give low values 1.01 | locus YEL061C, strain CIN8, hits give low values 1 | locus YER015W, strain faa2, hits give low values 1.02 | locus YER016W, strain bim1, hits give low values 1.02 | locus YER110C, hits give low values 0.983 | locus YER111C, strain swi4, hits give low values 1.01 | locus YER155C, strain BEM2 (second series), hits give low values 1.04 | locus YER155C, strain BEM2, hits give low values 1 | locus YER167W, strain BCK2, hits give low values 0.997 | locus YFR010W, strain ubp6, hits give low values 1.03 | locus YGL078C, strain dbp3, hits give low values 0.997 | locus YGL086W, strain mad1, hits give low values 1 | locus YGL167C, strain pmr1, hits give low values 1.01 | locus YGL173C, strain kem1, hits give low values 1.03 | locus YGL227W, strain vid30, hits give low values 1.02 | locus YGL240W, strain doc1, hits give low values 1.01 | locus YGL248W, strain PDE1, hits give low values 1 | locus YGL253W, strain hxk2, hits give low values 1.02 | locus YGR078C, strain PAC10, hits give low values 0.983 | locus YGR135W, strain pre9, hits give low values 0.993 | locus YGR229C, strain SMI1, hits give low values 0.991 | locus YGR252W, strain gcn5, hits give low values 1.2 | locus YHR013C, strain ard1, hits give low values 1.01 | locus YHR027C, strain rpn1, hits give low values 1.01 | locus YHR030C, strain SLT2, hits give low values 0.998 and 0.962 | locus YHR079C, strain IRE1 (second series), hits give low values 0.985 | locus YHR079C, strain IRE1, hits give low values 0.949 | locus YHR094C, strain hxt1, hits give low values 0.986 | locus YHR129C, strain ARP1, hits give low values 0.984 | locus YHR142W, strain chs7, hits give low values 1.01 | locus YHR200W, strain rpn10, hits give low values 1 | locus YIL066C, strain RNR3, hits give low values 0.995 | locus YIL073C, strain SPO22, hits give low values 0.874 | locus YIL125W, strain kgd1, hits give low values 0.956 | locus YIR030C, strain dcg1, hits give low values 0.998 | locus YJL092W, strain hpr5, hits give low values 1.02 | locus YJL095W, strain BCK1 (second series), hits give low values 1.01 | locus YJL095W, strain BCK1, hits give low values 0.972 and 0.992 | locus YJL115W, strain asf1, hits give low values 1.01 | locus YJL129C, strain trk1, hits give low values 1.03 | locus YJL134W, strain LCB3, hits give low values 0.993 | locus YJL154C, strain vps35, hits give low values 1.02 | locus YJL164C, strain tpk1, hits give low values 1 | locus YJL166W, strain qcr8, hits give low values 0.989 | locus YJL168C, strain set2, hits give low values 0.993 | locus YJL187C, strain SWE1 (second series), hits give low values 0.966 | locus YJR043C, strain POL32, hits give low values 0.982 | locus YJR066W, strain TOR1, hits give low values 0.962 | locus YJR075W, strain HOC1, hits give low values 0.985
